Measured values: PubChem BioAssay
“And” between values parts separate entries of the source, which are not always exact repeats. Equal entries are not always repeated. Records with an inconclusive call do not appear. The source made the active and inactive calls. Unless noted, no cut-off is given here; in the data, nearly all actives have AC50 up to about 26 µM.

What was measured:
[1] = viability loss in pontine glioma line – cell-based, SU-DIPG-XVII, MIPE5.0, CellTiter-Glo, qHTS, dose response (AID 1347060); settings: CellTiter-Glo ATP luminescence;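 for AC50: cells exposed to compound for 48 hours before viability readout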
[2] = viability loss in pontine glioma line – cell-based, SU-DIPG-XIII, MIPE4.0, CellTiter-Glo, qHTS, dose response (AID 1347061; cut-off not given, nearly all actives have AC50 up to about 37 µM;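 note: cells exposed to compound for 48 hours before readout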); settings: CellTiter-Glo ATP luminescence
[3] = viability loss in pontine glioma line – cell-based, JHH-DIPG-1, MIPE4.0, CellTiter-Glo, qHTS, dose response (AID 1347062; cut-off not given, nearly all actives have AC50 up to about 27 µM;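 for AC50: cells exposed to compound for two days before readout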); settings: JHH-DIPG-1 viability, CellTiter-Glo ATP luminescence
[4] = viability loss in pontine glioma line – cell-based, SU-DIPG-XIII, MIPE5.0, CellTiter-Glo, qHTS, dose response (AID 1347064; cut-off not given, nearly all actives have AC50 up to about 23 µM;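 for AC50: cells exposed to compound for 48 hours before the viability read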); settings: CellTiter-Glo ATP luminescence
[5] = viability loss in pontine glioma line – cell-based, SU-DIPG-XXV, MIPE5.0, CellTiter-Glo, qHTS, dose response (AID 1347065); settings: CellTiter-Glo ATP luminescence;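 note: cells exposed to compound for 48 hours before ATP readout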
[6] = growth inhibition of DIPG cells – cell-based, MIPE4.0 library, CellTiter-Glo luminescence, qHTS (AID 1347066; cut-off not given, nearly all actives have AC50 up to about 30 µM;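 note: cells exposed to compound for 48 hours before readout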); settings: SU-DIPG-VI viability, CellTiter-Glo ATP luminescence
[7] = JHH-DIPG-1 glioma cell viability, MIPE5.0 library, CellTiter-Glo luminescence, qHTS (AID 1347067); settings: JHH-DIPG-1 glioma viability, CellTiter-Glo ATP luminescence;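 note: cells exposed to compound for 48 hours before readout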
[8] = growth inhibition of DIPG cells – cell-based, MIPE5.0 library, qHTS (AID 1347068; cut-off not given, nearly all actives have IC50 up to about 30 µM;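 for IC50: cells exposed to compound for 48 hours before viability readout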); settings: SU-DIPG-XXV viability
[9] = viability loss with induced miR-34 in A549 – imaging, A549 dox-inducible miR-34, nuclei and caspase counts, primary screen (AID 1347080;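 active = compounds whose cell count with miR-34 switched on is under 0.7 times the count with it off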); settings: A549 miR-34 inducible, Hoechst nuclei count, 48 h
[10] = MELAS cybrid and Rieske KO viability enhancers – cell-based, MELAS cybrids, Rieske KO mouse fibroblasts, CellTiter-Glo, primary screen (AID 1508586;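 active = mean z-score across replicates of 1.96 or higher in either the MELAS or the Rieske mutant cell line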;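 note: z relative to plate mean and SD of compound and empty wells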); settings: low glucose
[11] = viability loss in pontine glioma line – cell-based, SU-DIPG-IV, MIPE4.0, CellTiter-Glo, qHTS, dose response (AID 1347063; cut-off not given, nearly all actives have AC50 up to about 30 µM;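 note: compound exposure lasted 48 hours before the viability readout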); settings: CellTiter-Glo ATP luminescence
[12] = compounds altering HSF1 focus formation in cells – imaging, Selleck Cancer Library (AID 1347162; in the data active = plate-normalised HSF1 focus index below about 0.46); settings: human cells, HSF1 nuclear foci imaging, at 10 µM; SSMD: measured here: HSF1 foci SSMD mean; cell count: measured here: cell number; plate-normalised HSF1 focus index: stronger effect = lower value
[13] = drug combination growth inhibition, ovarian cancer – cell-based, oncology-focused library, rucaparib conditional, profiling panel (AID 1508598;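 active = normalized viability below 100% at a tested concentration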); settings: patient-derived ovarian cancer cells, CellTiter-Glo viability, 144 h, stronger effect = lower value
[14] = stronger effect = lower value, cell number ratio, induced over uninduced
[15] = measured here: relative caspase fold change +Dox/-Dox
[16] = measured here: total cells with miR-34 induction, stronger effect = lower value
[17] = measured here: total cells without miR-34 induction
[18] = MELAS cybrid survival, CellTiter-Glo 48 h, stronger effect = higher value
[19] = Rieske KO mouse fibroblast survival, CellTiter-Glo 72 h

O=C(O)CCCc1c[nH]c2ccccc12
0.218 and 0.556: z-score [10, 19]
0.369 and 0.81: fold change [9, 15]
9590 and 9280: cell count [9, 17]
8600 and 8570: cell count [9, 16]
inactive: outcome [1] | outcome [2] | outcome [3] | outcome [4] | outcome [5] | outcome [6] | outcome [7] | outcome [8] | fold change [9, 14] 0.897 and 0.923 | z-score [10, 18] 0.687 and -0.261

COc1ccccc1-c1cccc(-c2c(O)c3cc(C#N)c(Cl)cc3[nH]c2=O)c1
inactive: outcome [1] | outcome [2] | outcome [3] | outcome [4] | outcome [5] | outcome [6] | outcome [7] | outcome [8]

Cc1cc(C(=O)NOCCO)c(Nc2ccc(I)cc2F)n(C)c1=O
3450: cell count [9, 17]
0.434: fold change [9, 15]
-1.56: z-score [10, 19]
active: AC50 [1] 0.166 µM | AC50 [2] 0.132 µM | AC50 [3] 0.105 µM | AC50 [4] 0.132 µM | AC50 [5] 0.295 µM | AC50 [7] 0.059 µM
inactive: fold change [9, 14] 1.09 | z-score [10, 18] -0.704
3770: cell count [9, 16]

COc1cc2c(cc1-c1c(C)noc1C)ncc1[nH]c(=O)n([C@H](C)c3ccccn3)c12
inactive: outcome [1] | outcome [7] | outcome [8]
active: AC50 [2] 10.5 µM | AC50 [3] 23.5 µM | AC50 [11] 13.2 µM | AC50 [6] 4.18 µM

CC(C)(N)C(=O)N[C@H](COCc1ccccc1)C(=O)N1CCC2(CC1)CN(S(C)(=O)=O)c1ccccc12
inactive: outcome [1] | outcome [2] | outcome [3] | outcome [4] | outcome [5] | outcome [6] | outcome [7] | outcome [8]

CO[C@H]1/C=C/O[C@@]2(C)Oc3c(C)c(O)c4c(O)c(c5c(nc6cc(C)ccn65)c4c3C2=O)NC(=O)/C(C)=C\C=C\[C@H](C)[C@H](O)[C@@H](C)[C@@H](O)[C@@H](C)[C@H](OC(C)=O)[C@@H]1C
active: AC50 [1] 16.6 µM | AC50 [4] 13.2 µM | AC50 [5] 23.5 µM | AC50 [7] 14.8 µM
-0.714: z-score [10, 19]
inactive: outcome [2] | outcome [3] | z-score [10, 18] 0.239

O=C(O)C1=CC(O)C(O)[C@H](O)C1 (stereo partly specified)
inactive: outcome [1] | outcome [2] | outcome [3] | outcome [4] | outcome [5] | outcome [7] | outcome [8]

O=C(O)c1ccc(O)c2ncc(N3CCOCC3)cc12
inactive: outcome [1] | outcome [3] | outcome [8]
active: AC50 [2] 26.4 µM | AC50 [11] 23.5 µM | AC50 [6] 26.4 µM | AC50 [7] 23.5 µM

CC1(C)C(N(O)C(=O)Nc2ccc(Cl)cc2)N(c2ccc(Cl)cc2)C(=O)N1CC(=O)N/N=C/C=C/c1ccc([N+](=O)[O-])o1 (stereo unspecified)
active: AC50 [1] 7.42 µM | AC50 [2] 26.4 µM | AC50 [3] 10.5 µM | AC50 [4] 3.72 µM | AC50 [5] 14.8 µM | AC50 [6] 20.9 µM | AC50 [7] 6.61 µM | IC50 [8] 18.6 µM

CC[C@H](CO)Nc1nc(NCc2ccccc2)c2ncn(C(C)C)c2n1
1.07: fold change [9, 15]
inactive: fold change [9, 14] 0.923 | plate-normalised HSF1 focus index [12] 1.11
7490: cell count [12]
1.82: SSMD [12]
1060: cell count [9, 17]
983: cell count [9, 16]
active: AC50 [1] 20.9 µM | AC50 [2] 16.6 µM | AC50 [3] 26.4 µM | AC50 [11] 20.9 µM

Cc1ccc(NC(=O)c2cccc(C(C)(C)C#N)c2)cc1Nc1ccc2ncn(C)c(=O)c2c1
active: AC50 [1] 2.09 µM | AC50 [2] 4.18 µM | AC50 [3] 5.9 µM | AC50 [4] 1.48 µM | AC50 [5] 7.42 µM | AC50 [7] 0.934 µM | viability ([13]; at 0.000305 µM, OCI-P5x cells, with rucaparib 20 µM, 100% = cells with rucaparib alone) 95.5% | viability ([13]; at 0.000305 µM, OCI-P5x cells, without rucaparib) 90.4% | viability ([13]; at 0.00122 µM, OCI-P5x cells, without rucaparib) 95.5% | viability ([13]; at 0.00488 µM, OCI-P5x cells, without rucaparib) 99.1% | viability ([13]; at 0.0195 µM, OCI-P5x cells, without rucaparib) 95% | viability ([13]; at 0.0781 µM, OCI-P5x cells, with rucaparib 20 µM, 100% = cells with rucaparib alone) 84.1% | viability ([13]; at 0.0781 µM, OCI-P5x cells, without rucaparib) 82.8% | viability ([13]; at 0.313 µM, OCI-P5x cells, with rucaparib 20 µM, 100% = cells with rucaparib alone) 68.7% | viability ([13]; at 0.313 µM, OCI-P5x cells, without rucaparib) 85.5% | viability ([13]; at 1.25 µM, OCI-P5x cells, with rucaparib 20 µM, 100% = cells with rucaparib alone) 73.2% | viability ([13]; at 1.25 µM, OCI-P5x cells, without rucaparib) 81.8% | viability ([13]; at 5 µM, OCI-P5x cells, with rucaparib 20 µM, 100% = cells with rucaparib alone) 67.4% | viability ([13]; at 5 µM, OCI-P5x cells, without rucaparib) 22.1%
6180: cell count [9, 17]
5830: cell count [9, 16]
inactive: outcome [6] | fold change [9, 14] 0.944 | plate-normalised HSF1 focus index [12] 1.12 | z-score [10, 18] 0.493 | viability ([13]; at 0.000305 µM, OCI-C5x cells, with rucaparib 10 µM, 100% = cells with rucaparib alone) 126% | viability ([13]; at 0.000305 µM, OCI-C5x cells, without rucaparib) 104% | viability ([13]; at 0.00122 µM, OCI-C5x cells, with rucaparib 10 µM, 100% = cells with rucaparib alone) 129% | viability ([13]; at 0.00122 µM, OCI-C5x cells, without rucaparib) 115% | viability ([13]; at 0.00122 µM, OCI-P5x cells, with rucaparib 20 µM, 100% = cells with rucaparib alone) 107% | viability ([13]; at 0.00488 µM, OCI-C5x cells, with rucaparib 10 µM, 100% = cells with rucaparib alone) 128% | viability ([13]; at 0.00488 µM, OCI-C5x cells, without rucaparib) 109% | viability ([13]; at 0.00488 µM, OCI-P5x cells, with rucaparib 20 µM, 100% = cells with rucaparib alone) 107% | viability ([13]; at 0.0195 µM, OCI-C5x cells, with rucaparib 10 µM, 100% = cells with rucaparib alone) 116% | viability ([13]; at 0.0195 µM, OCI-C5x cells, without rucaparib) 124% | viability ([13]; at 0.0195 µM, OCI-P5x cells, with rucaparib 20 µM, 100% = cells with rucaparib alone) 109% | viability ([13]; at 0.0781 µM, OCI-C5x cells, with rucaparib 10 µM, 100% = cells with rucaparib alone) 115% | viability ([13]; at 0.0781 µM, OCI-C5x cells, without rucaparib) 121% | viability ([13]; at 0.313 µM, OCI-C5x cells, with rucaparib 10 µM, 100% = cells with rucaparib alone) 112% | viability ([13]; at 0.313 µM, OCI-C5x cells, without rucaparib) 125% | viability ([13]; at 1.25 µM, OCI-C5x cells, with rucaparib 10 µM, 100% = cells with rucaparib alone) 108% | viability ([13]; at 1.25 µM, OCI-C5x cells, without rucaparib) 127% | viability ([13]; at 5 µM, OCI-C5x cells, with rucaparib 10 µM, 100% = cells with rucaparib alone) 127% | viability ([13]; at 5 µM, OCI-C5x cells, without rucaparib) 140%
7560: cell count [12]
-1.35: z-score [10, 19]
1.09: fold change [9, 15]
3.15: SSMD [12]

O=C(NC[C@H](O)CO)c1ccncc1Nc1ccc(I)cc1F
inactive: outcome [6] | outcome [8]
active: AC50 [1] 0.742 µM | AC50 [2] 1.32 µM | AC50 [3] 1.48 µM | AC50 [4] 0.417 µM | AC50 [5] 0.59 µM | AC50 [7] 0.332 µM
